The values below come from PubChem BioAssay (NCI).

Molecules are shown by their SMILES. The panel holds about 83,000 compounds, 20% with a hit somewhere; the sample as a whole holds those more often.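 In brief: 96-well plates, 48 h treatment, single concentration, percent growth endpoint.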 A number with no mark means an inactive call. The source made the active and inactive calls. The calls were made as follows: active = growth percent below 10; inactive = the rest.

Among the test systems are NCI-H23 lung; NCI-H226 lung; NCI-H322M lung; HOP-62 NSCLC; NCI-H460 lung; HOP-92 NSCLC; NCI-H522 lung; A549/ATCC NSCLC; 786-0 renal; COLO 205 colon; DU-145 prostate; K-562 leukemia; MALME-3M melanoma; MDA-MB-231 breast; RXF 393 renal; SF-268 CNS; SF-295 CNS; SF-539 CNS; UACC-257 melanoma; M14 melanoma.
Common to all, as to experiment: NCI-60 one-dose screen, 48 h (100 = growth as untreated, 0 = no growth, -100 = all killed)
What all share (conditions): 10 µM

On to `NC1CCC(Nc2nc(NCc3cc(Cl)ccc3O)c3ncn(C4CCCC4)c3n2)CC1` (stereo not given), for which the growth was -49.1% (active) in the assay with NCI-H23 lung; -6.72% (active) with NCI-H226 lung; 10.9% in the assay with NCI-H322M lung; -18% (active) in the assay with HOP-62 NSCLC; 0.39% (active) in the assay on NCI-H460 lung; -18.1% (active) in the assay with HOP-92 NSCLC. Also, the growth is -50.2% (active) in the assay on NCI-H522 lung; -4.99% (active) in the assay with A549/ATCC NSCLC; -11.3% (active) with 786-0 renal; -63.1% (active) with COLO 205 colon; 0.994% (active) with DU-145 prostate; -23.3% (active) in the assay with K-562 leukemia. Besides, the growth in the assay on MALME-3M melanoma is -65.5% (active); in the assay with MDA-MB-231 breast it was -16.7% (active); in the assay with RXF 393 renal, -58.9% (active); with SF-268 CNS, -23.1% (active); in the assay on SF-295 CNS, -5.72% (active); in the assay on SF-539 CNS it was -62.4% (active). Besides, the values for the growth with UACC-257 melanoma and in the assay on M14 melanoma were -58.9% (active) and -71.6% (active), respectively.

Turning to `COc1ccc(C2C=C(c3ccc(Cl)c(Cl)c3)N=C3SC(C)=CN32)cc1OC` (stereo not given), the growth with NCI-H23 lung is 64%; in the assay on NCI-H226 lung it was 79.7%; in the assay on NCI-H322M lung, 71.7%; with HOP-62 NSCLC it was 82.3%; in the assay with NCI-H460 lung it was 70.2%; with HOP-92 NSCLC, 47.2%. The growth was 57.9% in the assay with NCI-H522 lung; 58.6% with A549/ATCC NSCLC; 78.8% in the assay on 786-0 renal; 72.1% in the assay on COLO 205 colon; 83.6% in the assay with DU-145 prostate; 59.5% with K-562 leukemia. The growth in the assay with MALME-3M melanoma was 87.3%; with MDA-MB-231 breast, 46.1%; with RXF 393 renal, 66.4%; in the assay with SF-268 CNS, 63.2%; in the assay on SF-295 CNS, 42.5%; in the assay with SF-539 CNS it was 90.7%. The growth was 79.7% in the assay on UACC-257 melanoma and 71% with M14 melanoma.

As to `C=CCOc1ccc2c(c1)CC=C1[C@@H]2CC[C@]2(C)C(=O)/C(=N/O)C[C@@H]12`, the growth in the assay on NCI-H23 lung was 95.1%; in the assay on NCI-H226 lung, 96.1%; with NCI-H322M lung it was 81.2%; in the assay on HOP-62 NSCLC, 103%; with NCI-H460 lung, 60.3%; in the assay with HOP-92 NSCLC it was 101%. Besides, the growth in the assay on NCI-H522 lung was 80.7%; with A549/ATCC NSCLC, 84.3%; in the assay on 786-0 renal, 79.2%; in the assay with COLO 205 colon it was 91.3%; in the assay with DU-145 prostate it was 91.7%; in the assay with K-562 leukemia, 8.09% (active). Also, the growth in the assay on MALME-3M melanoma is 96.2%; in the assay with MDA-MB-231 breast it was 90.2%; in the assay with RXF 393 renal it was 53.7%; with SF-268 CNS, 76.3%; in the assay on SF-295 CNS, 64.3%; with SF-539 CNS, 46.1%. The figures for the growth with UACC-257 melanoma and in the assay on M14 melanoma were 117% and 79.4%, respectively.

As to `COc1ccc(-c2cc(/C=C3\C(=O)Nc4cc(Cl)ccc43)[nH]n2)cc1OC`, the growth is 92.9% in the assay with NCI-H23 lung; 80.8% in the assay with NCI-H226 lung; 89.8% in the assay with NCI-H322M lung; 75% in the assay on HOP-62 NSCLC; 62.9% in the assay with NCI-H460 lung; 81.7% in the assay on HOP-92 NSCLC. For the same compound, the growth in the assay with NCI-H522 lung was 46%; in the assay on A549/ATCC NSCLC, 75.7%; with 786-0 renal, 105%; in the assay with COLO 205 colon it was 79.4%; in the assay with DU-145 prostate, 96.4%; with K-562 leukemia it was 33.1%. Moreover, the growth is 37.7% in the assay on MALME-3M melanoma; 78.2% in the assay on MDA-MB-231 breast; 73.1% in the assay on RXF 393 renal; 74.4% in the assay with SF-268 CNS; 47.6% with SF-295 CNS; 69.1% with SF-539 CNS. Further, the growth with UACC-257 melanoma was 114%; in the assay on M14 melanoma it was 68%.

Take `CC(=O)Nc1ccc(Sc2ccc(NC(C)=O)cc2)cc1`: the growth with NCI-H23 lung is 94.1%; in the assay on NCI-H226 lung, 101%; in the assay with NCI-H322M lung, 110%; in the assay on HOP-62 NSCLC, 70.7%; with NCI-H460 lung, 105%; in the assay on HOP-92 NSCLC it was 83.1%. Further, the growth in the assay with NCI-H522 lung is 75.7%; with A549/ATCC NSCLC, 80%; with 786-0 renal it was 94%; in the assay on COLO 205 colon it was 101%; in the assay with DU-145 prostate, 102%; with K-562 leukemia, 96.2%. Besides, the growth in the assay on MALME-3M melanoma was 102%; in the assay with MDA-MB-231 breast it was 100%; with RXF 393 renal, 109%; with SF-268 CNS it was 102%; in the assay with SF-295 CNS, 102%; in the assay on SF-539 CNS, 92%. The growth in the assay on UACC-257 melanoma is 94.4%; with M14 melanoma it was 98.2%.

For the compound `COc1c(-c2c3sc(=O)[nH]c3nc3c2c(=O)[nH]n3C(C)C)cc2c(c1OC)OCO2`, the growth in the assay on NCI-H23 lung is 100%; in the assay with NCI-H226 lung, 85.8%; in the assay on NCI-H322M lung, 92.2%; in the assay on HOP-62 NSCLC, 94.5%; in the assay on NCI-H460 lung it was 107%; with HOP-92 NSCLC, 72.2%. Besides, the growth in the assay on NCI-H522 lung is 86%; in the assay on A549/ATCC NSCLC, 95.8%; in the assay with 786-0 renal, 86.5%; with COLO 205 colon, 117%; in the assay on DU-145 prostate, 108%; in the assay with K-562 leukemia it was 86%. Also, the growth in the assay on MALME-3M melanoma is 80.3%; with MDA-MB-231 breast, 108%; in the assay on RXF 393 renal it was 110%; with SF-268 CNS it was 102%; in the assay on SF-295 CNS, 88.3%; in the assay on SF-539 CNS, 94.8%. Besides, the results for the growth in the assay with UACC-257 melanoma and with M14 melanoma were 99.7% and 93.8%, respectively.

As for `COc1cc(Cl)cc(-c2nn(-c3cccc(NC(=O)Nc4cccc(C(F)(F)F)c4)c3)cc2-c2ccncc2)c1`, the growth in the assay on NCI-H23 lung is -5.1% (active); with NCI-H226 lung, 3.94% (active); in the assay on NCI-H322M lung, 26.2%; in the assay with HOP-62 NSCLC, 15.5%; in the assay on NCI-H460 lung, -6.11% (active); with HOP-92 NSCLC it was -27.3% (active). Further, the growth is -18.6% (active) in the assay with NCI-H522 lung; 8.08% (active) with A549/ATCC NSCLC; 13.2% in the assay with 786-0 renal; -31.2% (active) in the assay with COLO 205 colon; 15.9% in the assay on DU-145 prostate; 7.61% (active) in the assay on K-562 leukemia. The growth in the assay on MALME-3M melanoma was -16.6% (active); in the assay with MDA-MB-231 breast, -9.21% (active); in the assay with RXF 393 renal, 11.8%; with SF-268 CNS it was 27.9%; in the assay with SF-295 CNS it was -7.87% (active); in the assay on SF-539 CNS it was 17%. Also, the growth was -11.7% (active) in the assay with UACC-257 melanoma and 9.99% (active) in the assay with M14 melanoma.

Take `CCCCCCCCCCCC(=O)NCCCN(C)C`: the growth was 90.4% in the assay on NCI-H23 lung; 109% with NCI-H226 lung; 97.1% in the assay on NCI-H322M lung; 111% in the assay with HOP-62 NSCLC; 99.6% in the assay with NCI-H460 lung; 45.5% in the assay on HOP-92 NSCLC. Moreover, the growth is 87.4% in the assay on NCI-H522 lung; 91.4% with A549/ATCC NSCLC; 90.9% in the assay on 786-0 renal; 94.4% in the assay on COLO 205 colon; 107% in the assay with DU-145 prostate; 59.4% in the assay on K-562 leukemia. Further, the growth in the assay on MALME-3M melanoma was 111%; in the assay on MDA-MB-231 breast, 79.1%; in the assay with RXF 393 renal, 116%; with SF-268 CNS, 96.2%; in the assay on SF-295 CNS, 95.6%; with SF-539 CNS, 86.6%. Moreover, the growth was 94.7% in the assay with UACC-257 melanoma and 98.1% with M14 melanoma.
